Assay results reported in PubChem BioAssay (NCATS).
Records with an inconclusive call do not appear. Calls of active or inactive are those of the source. Unless noted, calls follow the shape of the dose curve; as a rule, active = well fitted curve in the direction sought with a large enough effect; inconclusive = small, poorly fitted or top-dose-only effect, or another doubt; inactive = no such curve, though single readings can be large; an effect the other way counts as inactive or inconclusive.

Columns and labels:
[1] = molecular target: Lysosomal acid glucosylceramidase (Homo sapiens) (UniProt P04062); experiment: Glucocerebrosidase-p2 (AID 348; in the data active = potency below about 10 µM; also: potency is read from the fitted curve at half-maximal effect); conditions: purified GBA, blue fluorogenic substrate, 40 min
In short: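 Compounds titrated from 0.6 nM upwards against 0.2 nM enzyme in pH 5.9 citric acid/KH2PO4, taurocholate, tween-20; blue fluorogenic substrate 80 uM, 40 min room temperature, stopped and read Ex 365/Em 440 for AC50.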

[2] = AP1 Signaling Pathway (AID 357; active = well fitted curve in either direction with a large enough effect, not every such curve was filed as active; also: % is scaled to controls: 0 for no effect and ±100 for the full control effect)
In short: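 AP-1-bla ME-180 cells with beta-lactamase reporter under AP-1 response element, stimulated with EC50 EGF; compounds titrated, 5 hours at 37 degrees Celsius. CCF4 read at 460/530 nm ratio; positive and negative modulators judged by AC50.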

[3] = NFAT Signaling Pathway (AID 444; active = well fitted curve in either direction with a large enough effect, not every such curve was filed as active;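 also: carbachol stimulus at about its EC50 of 1 µM final; % is scaled to controls: 0 for no effect and ±100 for the full control effect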); conditions: Jurkat NFAT-bla M1, carbachol, beta-lactamase ratio, 5 h; at 17.2 µM (top of the series) unless noted
In short: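 Jurkat cells carrying an NFAT-driven β-lactamase reporter and co-transfected muscarinic M1 receptor were treated with compound plus carbachol (1 uM final, an EC50 level) for 5 h at 37 °C. CCF4 loading followed for 1 h at RT; 460/530 nm ratio gave %activity.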

[4] = molecular target: Glucocorticoid receptor (Homo sapiens) (UniProt P04150); experiment: GR-GFP Redistribution (AID 450;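 active = compounds whose dose series gives a full or clear partial fitted curve of increased nuclear translocation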; also: potency is read from the fitted curve at half-maximal effect); conditions: U2OS GR-GFP nuclear translocation, laser cytometry, 2 h
[5] = molecular target: Glucocorticoid receptor (Homo sapiens) (UniProt P04150); experiment: GR-EFC Redistribution (AID 451; calls by dose curve; also: potency is read from the fitted curve at half-maximal effect); conditions: CHO-K1 GR-EFC translocation, beta-gal luminescence, 2 h
In short: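 CHO-K1 cells stably expressing nuclear-localized β-gal enzyme acceptor and GR fused C-terminally to the enzyme donor fragment; ligand-driven nuclear translocation restores β-gal by complementation. Compounds titrated up to 46 uM final, 2 h at 37 °C; luminescence read.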

[6] = molecular target: Mitogen-activated protein kinase 10 (Mus musculus) (UniProt Q61831); experiment: JNK3 AlphaScreen Assay (AID 530; active = well fitted curve in either direction with a large enough effect, not every such curve was filed as active;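 also: kinase came from lysate of stimulated human HepG2 cells; signal reports phosphorylation of biotinylated GST-cJun 1-79 at Ser73 with 10 µM ATP; % is scaled to controls: 0 for no effect and ±100 for the full control effect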)
In short: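 Inhibitors reduce antibody binding to phosphorylated biotin-cJun, lowering AlphaScreen luminescence. Lysates from HepG2 cells pre-activated by IL-1beta plus TNF-alpha supplied JNK3; compounds were titrated.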

[7] = molecular target: 3',5'-cyclic-AMP phosphodiesterase 4B (Homo sapiens) (UniProt Q07343); experiment: qHTS Assay for Inhibitors of PDE-IV (AID 607; active = well fitted activation curve with a large enough effect in the main read-out, with a control signal flat, not every such curve was filed as active; also: % of control where 0% means no effect)
In short: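 Cell-based read-out of cAMP via a modified cyclic nucleotide-gated channel and membrane potential dye (535/590 nm) in HEK293 cells expressing PDE4 endogenously. Compounds tested up to 22.9 uM final; 100 uM RO 20-1724 reference.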

[8] = molecular target: Cytochrome P450 1A2 (Homo sapiens) (UniProt P05177); experiment: p450-cyp1a2 (AID 410; calls by dose curve; also: potency is read from the fitted curve at half-maximal effect;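 as to activity change, negative = inhibition: -100% = full effect of reference inhibitor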)
In short: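 Luminescent readout of luciferin formed from Luciferin-ME by human CYP1A2; data normalized against complete inhibition by 57 uM furafylline. Enzyme 20nM, substrate 100uM at Km, 100mM KPO4 buffer, 60 min reaction at room temperature.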

[9] = Cell Viability - BJ (AID 421; calls by dose curve;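 also: potency is read from the fitted curve at half-maximal effect; cells exposed to compound for 40 hours at 37 °C before readout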); conditions: BJ fibroblast viability, qHTS
In short: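 Cytotoxicity as drop in intracellular ATP (CellTiter-Glo, 20 min RT) after 40 hr compound exposure of BJ fibroblasts at 37 °C. Titrations scaled between DMSO and 100 uM tamoxifen, Hill-fitted for AC50.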

[10] = Cell Viability - Jurkat (AID 426;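 active = dose-dependent loss of cell ATP signal giving a full or clear fitted curve, ranked by lower potency value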; also: potency is read from the fitted curve at half-maximal effect); conditions: qHTS
In short: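 qHTS, 1536-well; Jurkat E6-1, 5000 cells/well, complete medium; cpd 40 hr, 37 °C; CellTiter-Glo 20 min RT; luminescence. AC50 by Hill fit.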

[11] = Cell Viability - Hek293 (AID 427;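 active = compounds whose dose-response curve shows a full or clear partial loss of cell viability, called from curve shape rather than a numeric limit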;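 also: potency is read from the fitted curve at half-maximal effect; cells exposed to compound for 40 hours at 37 °C before reading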); conditions: qHTS
In short: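 Luminescent ATP content (CellTiter-Glo, 20 min at room temperature) was measured after a 40 hr, 37 °C compound exposure of HEK293 cells. AC50 values came from Hill-equation fits of qHTS concentration-response data normalized to DMSO and 100 uM tamoxifen.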

[12] = Cell Viability - MRC5 (AID 434; calls by dose curve;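 also: potency is read from the fitted curve at half-maximal effect; potency reflects cytotoxicity seen as loss of intracellular ATP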); conditions: MRC5 lung fibroblast viability, qHTS
In short: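 MRC5 normal human lung fibroblasts (1500/well) were treated with compounds for 40 hr at 37 °C in complete medium, and viable cells were measured as intracellular ATP by CellTiter-Glo luminescence. AC50 came from Hill fits, normalized to DMSO and 100 uM tamoxifen.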

[13] = Cell Viability - SK-N-SH (AID 435; calls by dose curve;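 also: potency is read from the fitted curve at half-maximal effect; compound exposure lasted 40 h at 37 °C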); conditions: SK-N-SH neuroblastoma cell viability qHTS
In short: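 Human neuroblastoma line, 40 h exposure at 37 °C, ATP quantified via luciferase luminescence; DMSO and 100 uM tamoxifen define 0 and 100% inhibition for AC50 fitting.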

[14] = Cell Viability - N2a (AID 540); conditions: N2a mouse neuroblastoma cell viability; at 92.2 µM (top of the series);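 also: plate controls were DMSO alone for no effect and tamoxifen control for full effect; nearly all actives have a fitted effect of over 45% in size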
In short: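 Luminescent ATP signal (CellTiter-Glo, 20 min at room temperature) served as the viability read-out after N2a cells were treated with compounds for 40 hours at 37 °C. Concentration-response data were fitted to the Hill equation for AC50.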

[15] = Cell Viability - NIH 3T3 (AID 541); conditions: NIH 3T3 cell viability, qHTS; activity change, negative = cytotoxicity: at 92.2 µM (top of the series);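 also: plate controls were DMSO alone for no effect and tamoxifen positive control for full effect; nearly all actives have a fitted effect of over 25% in size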
In short: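 Luminescent ATP signal (CellTiter-Glo) served as the viability read-out after NIH 3T3 cells were exposed to compounds over a concentration range for 40 hr at 37 °C. Hill-equation modelling of concentration-response data gave AC50.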

[16] = Cell Viability - HUV-EC-C (AID 542); also: % is scaled to controls: 0 for no effect and ±100 for the full control effect; nearly all actives have a fitted effect of over 35% in size
In short: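 qHTS cytotoxicity: HUV-EC-C, 1000 cells/well, 5 hr settle, compound 40 hr 37 °C, CellTiter-Glo, luminescence. AC50 via Hill equation.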

[17] = Cell Viability - H-4-II-E (AID 543); also: nearly all actives have a fitted effect of over 35% in size; also: potency is read from the fitted curve at half-maximal effect
In short: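 Luminescent ATP signal (CellTiter-Glo) served as the viability read-out, with cytotoxicity seen as a concentration-dependent ATP drop. Cells were treated for 40 hours in complete medium. AC50 values derive from Hill-equation modelling.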

[18] = Cell Viability - SH-SY5Y (AID 544); also: nearly all actives have a fitted effect of over 55% in size; also: potency is read from the fitted curve at half-maximal effect
In short: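 Luminescent ATP read-out (CellTiter-Glo) measures loss of viable SH-SY5Y neuroblastoma cells after 40 hr compound exposure at 37 °C. AC50 values derive from standard Hill modelling of qHTS concentration-response data.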

[19] = Cell Viability - Renal Proximal Tubule (AID 545); conditions: renal proximal tubule cells viability, primary cells of rat origin; at 91.7 µM (top of the series);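 also: 0% = DMSO only and -100% = 100 µM tamoxifen; nearly all actives have a fitted effect of over 40% in size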
In short: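 In this qHTS format, normal rat kidney-derived proximal tubule cells in complete culture medium receive compound titrations, then sit 40 hours at 37 °C before luciferase-based ATP quantitation; potency is reported as AC50 from concentration-response curves.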

[20] = Cell Viability - Mesenchymal (AID 546);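 also: cells exposed to compound for 40 hours before reading; 0% = DMSO only and -100% = 100 µM tamoxifen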
In short: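 Normal human renal glomerulus-derived kidney mesenchymal cells, 1000 per well in complete medium, were treated with compounds for 40 hr at 37 °C. Viability was read as intracellular ATP by CellTiter-Glo luminescence; AC50 values came from Hill-equation fits of qHTS concentration-response data.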

Sequence of Cytochrome P450 1A2 (Homo sapiens) (P05177 whole entry, looked up): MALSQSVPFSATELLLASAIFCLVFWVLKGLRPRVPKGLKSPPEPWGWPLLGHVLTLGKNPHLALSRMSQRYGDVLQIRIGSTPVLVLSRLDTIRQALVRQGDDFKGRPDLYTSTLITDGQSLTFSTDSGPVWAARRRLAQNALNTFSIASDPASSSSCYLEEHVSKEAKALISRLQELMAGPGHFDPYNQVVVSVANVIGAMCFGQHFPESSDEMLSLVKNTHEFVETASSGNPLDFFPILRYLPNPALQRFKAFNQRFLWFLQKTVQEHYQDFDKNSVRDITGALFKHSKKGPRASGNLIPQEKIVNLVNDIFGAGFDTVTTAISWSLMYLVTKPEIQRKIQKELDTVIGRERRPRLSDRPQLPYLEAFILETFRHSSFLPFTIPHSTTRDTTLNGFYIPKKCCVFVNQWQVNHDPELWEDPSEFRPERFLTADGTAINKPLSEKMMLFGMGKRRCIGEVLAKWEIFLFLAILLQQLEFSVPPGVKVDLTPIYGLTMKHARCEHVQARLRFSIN
Sequence of 3',5'-cyclic-AMP phosphodiesterase 4B (Homo sapiens) (Q07343 whole entry, looked up): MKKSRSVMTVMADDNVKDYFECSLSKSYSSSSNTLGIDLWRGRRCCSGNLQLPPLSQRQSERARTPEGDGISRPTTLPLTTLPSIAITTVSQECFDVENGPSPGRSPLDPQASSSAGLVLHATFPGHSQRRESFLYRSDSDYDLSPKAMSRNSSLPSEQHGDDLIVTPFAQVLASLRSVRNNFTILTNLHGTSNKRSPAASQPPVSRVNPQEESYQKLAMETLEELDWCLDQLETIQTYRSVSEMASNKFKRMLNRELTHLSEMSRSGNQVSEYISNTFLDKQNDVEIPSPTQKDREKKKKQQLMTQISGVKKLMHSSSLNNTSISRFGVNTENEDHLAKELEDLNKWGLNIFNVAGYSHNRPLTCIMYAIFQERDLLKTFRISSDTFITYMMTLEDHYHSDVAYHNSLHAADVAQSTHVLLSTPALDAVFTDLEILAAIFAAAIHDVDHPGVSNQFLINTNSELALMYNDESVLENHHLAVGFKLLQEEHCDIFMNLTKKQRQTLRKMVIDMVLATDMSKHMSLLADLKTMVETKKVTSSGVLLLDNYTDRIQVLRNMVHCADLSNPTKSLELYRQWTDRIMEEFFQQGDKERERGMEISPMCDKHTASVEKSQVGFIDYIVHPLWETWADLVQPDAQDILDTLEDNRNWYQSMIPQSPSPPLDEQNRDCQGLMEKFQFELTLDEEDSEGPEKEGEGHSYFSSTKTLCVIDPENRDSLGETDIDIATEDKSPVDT
Sequence of Glucocorticoid receptor (Homo sapiens) (P04150 whole entry, looked up, the tested form may be a part): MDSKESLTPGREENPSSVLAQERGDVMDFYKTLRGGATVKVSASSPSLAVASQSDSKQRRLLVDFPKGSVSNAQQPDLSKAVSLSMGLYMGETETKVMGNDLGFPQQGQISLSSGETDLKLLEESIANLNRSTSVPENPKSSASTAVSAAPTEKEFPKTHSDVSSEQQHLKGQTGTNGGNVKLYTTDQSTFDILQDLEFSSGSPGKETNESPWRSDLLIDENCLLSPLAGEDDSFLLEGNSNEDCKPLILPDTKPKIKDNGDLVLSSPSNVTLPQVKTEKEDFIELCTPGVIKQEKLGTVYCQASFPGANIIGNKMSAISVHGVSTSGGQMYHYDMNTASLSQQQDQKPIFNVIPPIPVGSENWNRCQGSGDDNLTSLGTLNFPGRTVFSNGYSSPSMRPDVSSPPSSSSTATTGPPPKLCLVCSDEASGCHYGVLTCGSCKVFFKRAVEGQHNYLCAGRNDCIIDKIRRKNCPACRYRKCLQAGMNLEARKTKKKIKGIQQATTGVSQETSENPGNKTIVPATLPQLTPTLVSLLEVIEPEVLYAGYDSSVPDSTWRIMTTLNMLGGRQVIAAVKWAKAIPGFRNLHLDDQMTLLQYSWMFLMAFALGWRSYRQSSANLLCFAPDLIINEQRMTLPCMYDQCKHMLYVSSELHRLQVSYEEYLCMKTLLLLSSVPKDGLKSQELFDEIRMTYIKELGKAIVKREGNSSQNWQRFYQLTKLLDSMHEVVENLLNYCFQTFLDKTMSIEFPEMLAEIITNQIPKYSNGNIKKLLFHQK
Sequence of Lysosomal acid glucosylceramidase (Homo sapiens) (P04062 whole entry, looked up): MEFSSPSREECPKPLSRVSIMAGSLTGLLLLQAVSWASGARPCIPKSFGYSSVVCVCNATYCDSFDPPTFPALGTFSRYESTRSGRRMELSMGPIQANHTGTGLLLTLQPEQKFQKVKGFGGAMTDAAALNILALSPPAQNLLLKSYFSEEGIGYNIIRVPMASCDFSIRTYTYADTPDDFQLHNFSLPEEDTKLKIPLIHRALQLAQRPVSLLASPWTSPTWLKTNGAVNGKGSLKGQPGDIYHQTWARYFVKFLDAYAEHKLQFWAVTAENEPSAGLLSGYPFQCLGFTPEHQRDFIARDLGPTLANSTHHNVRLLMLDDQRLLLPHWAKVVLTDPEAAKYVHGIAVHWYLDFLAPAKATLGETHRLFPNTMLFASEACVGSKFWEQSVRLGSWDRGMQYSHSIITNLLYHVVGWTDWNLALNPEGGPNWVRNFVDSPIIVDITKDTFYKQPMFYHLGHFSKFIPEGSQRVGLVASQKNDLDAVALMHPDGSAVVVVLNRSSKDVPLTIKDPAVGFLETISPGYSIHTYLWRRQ

O=P(O)(O)OP(=O)(O)O
inactive: Potency [1] > 11.4 µM | outcome [2] | activity change, negative = inhibition [3] 3.99% [at 7.69 µM] | Potency [4] > 46 µM | Potency [5] > 9.22 µM | activity change, negative = inhibition [6] 0.801% [at 11.4 µM] | outcome [7]

CN1CCc2c(c3ccccc3n2Cc2ccccc2)C1
active: Potency [8] 5.01 µM
inactive: outcome [2] | outcome [6]

CC(=O)Oc1cc(C(F)(F)F)ccc1C(=O)O
inactive: Potency [8] | activity change, negative = inhibition [3] 27.2% | Potency [4] > 20.6 µM | Potency [5] > 20.6 µM | outcome [6]

CNC(=O)c1c(I)c(C(=O)NCC(=O)Nc2c(I)c(C(=O)O)c(I)c(C(=O)NCCO)c2I)c(I)c(N(C)C(C)=O)c1I
inactive: outcome [2] | Potency [8] | activity change, negative = inhibition [3] -16% | outcome [6] | outcome [7]

O=C1NCCN1c1ncc([N+](=O)[O-])s1
inactive: outcome [2] | activity change, negative = inhibition [3] -7.97% | Potency [4] > 20.6 µM | Potency [5] > 20.6 µM | outcome [6] | outcome [7]

Cn1nnnc1SCC1=C(C(=O)O)N2C(=O)[C@@H](NC(=O)[C@H](O)c3ccccc3)[C@H]2SC1
inactive: outcome [2] | activity change, negative = inhibition [3] 5.92% | Potency [4] > 20.6 µM

COc1ccc(C[C@H](C)NC[C@@H](O)c2ccc(O)c(NC=O)c2)cc1
inactive: Potency [4] > 46 µM | Potency [5] > 46 µM | outcome [6]

Cc1ncc[nH]1
inactive: Potency [9] > 92 µM | Potency [10] > 92 µM | Potency [11] > 92 µM | Potency [12] > 92 µM | Potency [13] > 92 µM | outcome [6] | activity change, negative = cytotoxicity [14] -1.34% | activity change, negative = cytotoxicity [15] -6.23% | Potency [16] | Potency [17] | Potency [18] | activity change, negative = cytotoxicity [19] -3.28% | outcome [20]

CC(C)O
inactive: Potency [9] > 92 µM | Potency [10] > 92 µM | Potency [11] > 92 µM | Potency [12] > 92 µM | Potency [13] > 92 µM | outcome [6] | activity change, negative = cytotoxicity [14] -11.4% | Potency [16] | Potency [17] | Potency [18] | activity change, negative = cytotoxicity [19] 5.6% | outcome [20]

OCc1ccccc1
inactive: Potency [9] > 92 µM | Potency [10] > 92 µM | Potency [11] > 92 µM | Potency [12] > 92 µM | Potency [13] > 92 µM | outcome [6] | activity change, negative = cytotoxicity [14] 4.71% | activity change, negative = cytotoxicity [15] 7.44% | Potency [16] | Potency [17] | Potency [18] | activity change, negative = cytotoxicity [19] -2.17% | outcome [20]

CC1=CC(=O)NS(=O)(=O)O1
inactive: Potency [9] > 92 µM | Potency [10] > 92 µM | Potency [11] > 92 µM | Potency [12] > 92 µM | Potency [13] > 92 µM | outcome [6] | activity change, negative = cytotoxicity [14] -19.6% | activity change, negative = cytotoxicity [15] -8.99% | Potency [16] | Potency [17] | Potency [18] | activity change, negative = cytotoxicity [19] -8.28% | outcome [20]

CCCCC
inactive: Potency [9] > 92 µM | Potency [10] > 92 µM | Potency [11] > 92 µM | Potency [12] > 92 µM | Potency [13] > 92 µM | outcome [6] | activity change, negative = cytotoxicity [14] 6.23% | activity change, negative = cytotoxicity [15] -10.6% | Potency [16] | Potency [17] | Potency [18] | activity change, negative = cytotoxicity [19] 5.08% | outcome [20]

O=c1n(CC2CO2)c(=O)n(CC2CO2)c(=O)n1CC1CO1 (stereo unspecified)
active: Potency [9] 30.6 µM | Potency [10] 14.7 µM | Potency [12] 51.4 µM | activity change, negative = cytotoxicity [15] -138% | Potency [17] 39.8 µM | Potency [18] 0.631 µM | activity change, negative = cytotoxicity [19] -90%

OCl
inactive: Potency [9] > 92 µM | Potency [10] > 92 µM | Potency [11] > 92 µM | Potency [12] > 92 µM | Potency [13] > 92 µM | outcome [6] | activity change, negative = cytotoxicity [14] -0.881% | activity change, negative = cytotoxicity [15] -13.5% | Potency [16] | Potency [17] | Potency [18] | activity change, negative = cytotoxicity [19] 2.44% | outcome [20]

C[C@@](Cc1ccc(O)c(O)c1)(NN)C(=O)O
inactive: Potency [4] > 46 µM | Potency [5] > 46 µM

CC(C)(C)CC(C)(C)c1ccc(OCCO)cc1
inactive: Potency [9] > 92 µM | Potency [10] > 92 µM | Potency [12] > 92 µM | Potency [13] > 92 µM | outcome [6] | activity change, negative = cytotoxicity [15] -28.8% | Potency [16] | Potency [18] | activity change, negative = cytotoxicity [19] -16.5% | outcome [20]

c1ccc2ccccc2c1
inactive: Potency [9] > 92 µM | Potency [10] > 92 µM | Potency [11] > 92 µM | Potency [12] > 92 µM | Potency [13] > 92 µM | outcome [6] | activity change, negative = cytotoxicity [14] 6.48% | activity change, negative = cytotoxicity [15] 0.772% | Potency [16] | Potency [17] | Potency [18] | activity change, negative = cytotoxicity [19] 1.8% | outcome [20]
